Only some compounds are listed: those with a hit (about 7.3% of all), similar ones and a draw of the others.
FMDV antiviral: blocks foot and mouth disease virus. AID 1159524. Potency, µM (doses to about 57.9 µM), for the others: at the highest dose activity change, negative = inhibition, most hits filed as inhibitors. 1.2% of 410,000 active. FMDV antiviral cell-based qHTS; calls by dose curve; tested in HEK293T cells; also: read-out not given here; potency is read from the fitted curve at half-maximal effect; nearly all actives have a fitted effect of over 45% in size
Vaccinia mCherry: inhibitors of vaccinia virus infection (mCherry reporter signal); Vaccinia virus mCherry reporter infection, fluorescence; Potency, µM (series often up to 36.5 µM), without a hit: at the highest dose activity change, negative = inhibition, usual class: inhibitors; 0.63% of 310,000 active; AID 720579; calls by dose curve; tested in A549 cells; also: potency is read from the fitted curve at half-maximal effect; nearly all actives have a fitted effect of over 35% in size
HCV inh: HCV inhibition | Potency, µM (top dose mostly 41.8 µM), for the others: top-dose activity change, negative = inhibition, hits mostly inhibitors | Huh7.5.1 HCVcc-Cre infection, luciferase reporter, 44 h | 3.4% of 340,000 active | AID 651820; active = well fitted inhibition curve with a large enough effect; inconclusive = small, poorly fitted or top-dose-only effect, or another doubt; inactive = no such curve, though single readings can be large or run the other way; also: potency is read from the fitted curve at half-maximal effect
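Whole-lifecycle infectious HCVcc-Cre system; cells 1,000/well, compound then virus (~0.5 moi) added 4 h after plating, 44 h culture. Luciferase read 15 sec following 15 min substrate incubation, room temp.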
HCMV antiviral: inhibitors of human cytomegalovirus | HFF cells, HCMV-luciferase reporter, 72 h; active compounds read low | activity change, negative = inhibition, % at 57.5 µM | 4.5% of 410,000 active; in the data active = activity change below about -60%; inconclusive = no clear call, values can overlap the other calls; inactive = above about -39%
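Cell-based, HFFs, 1000 cells/well, 16 h 37C; cpds in DMSO + HCMV-luc, MOI 1 PFU/cell; 72 h 37C; OneGlo luminescence after 5 min RT; norm. to buffer vs Salinomycin 10uM.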
Vaccinia Venus: inhibitors of vaccinia virus (Venus reporter). 0.46% of 330,000 active. Potency, µM (doses to about 36.5 µM), inactives show at the top dose activity change, negative = inhibition, hits mostly inhibitors. Vaccinia virus Venus reporter expression, fluorescence. AID 720580; calls by dose curve; tested in A549 cells; also: potency is read from the fitted curve at half-maximal effect; nearly all actives have a fitted effect of over 30% in size
Active calls of the source: *; [ ] = dose if it differs, or a comment. % is scaled to controls: 0 for no effect and ±100 for the full control effect.

Screening O=C(NCc1cccc(F)c1)C1CCN(c2nc3ccccc3nc2C(F)(F)F)CC1 returned FMDV antiviral -21%, Vaccinia mCherry 2%, HCMV antiviral -8 and Vaccinia Venus 9%.
`Cc1ccc(C)c(OCC(O)CN2CCCCC2C)c1` (stereo unspecified) gave FMDV antiviral -11%, HCV inh inconclusive, HCMV antiviral -5 and Vaccinia Venus -9%.
CCN(C(=O)CSc1nnc(NCc2ccccc2)s1)C1CCS(=O)(=O)C1 (stereo unspecified) was read as FMDV antiviral 3%, HCV inh 8% and HCMV antiviral -74*.
For Cn1c(=O)c2c(nc(N3CCOCC3)n2Cc2ccc(Br)cc2)n(C)c1=O the results were FMDV antiviral -4%, Vaccinia mCherry 20%, HCMV antiviral -1 and Vaccinia Venus 24%.
`Cc1ccc(NC2=C/C(=N/S(=O)(=O)c3cccs3)c3ccccc3C2=O)cc1C` gave FMDV antiviral -18%, Vaccinia mCherry inactive, HCV inh 8%, HCMV antiviral 62 and Vaccinia Venus -12%.
Screening CCOC(=O)Cc1c(C)nc2c(-c3cccc(Br)c3)cnn2c1C returned FMDV antiviral -16%, Vaccinia mCherry inactive, HCV inh -2%, HCMV antiviral -75* and Vaccinia Venus -6%.
Screening O=S(=O)(c1ccccc1)N1N=C(c2ccc(Br)cc2)CC1c1ccco1 (stereo unspecified) returned FMDV antiviral -10%, Vaccinia mCherry inactive[7.34 µM], HCV inh inconclusive, HCMV antiviral -60* and Vaccinia Venus 0%[7.34 µM].
`CCOC(=O)c1cnc2ccc(C(=O)OC)cc2c1Nc1ccccc1CC` gave FMDV antiviral -28%, Vaccinia mCherry 2%, HCMV antiviral -24 and Vaccinia Venus -1%.
CCc1ccccc1N(C)S(=O)(=O)c1ccc2c(c1)C(C)(C)C(=O)N2C was read as FMDV antiviral -23%, Vaccinia mCherry -12%, HCMV antiviral -23 and Vaccinia Venus -7%.
COC(=O)c1cc2c(c3c4cc(OC)ccc4n(S(=O)(=O)c4ccc(F)cc4)c13)C(=O)N(Cc1ccccc1)C2 was read as HCMV antiviral -19.
Screening CCCCN(CCCC)c1ncnc2nc[nH]c12 returned FMDV antiviral inconclusive, Vaccinia mCherry -26%, HCV inh -19%, HCMV antiviral -91* and Vaccinia Venus inconclusive.
`O=C(CCc1ccccc1)NCC(=O)N/N=C/c1ccc(O)cc1O` gave FMDV antiviral -6%, HCV inh -17% and HCMV antiviral 20.
`O=C(COc1ccccc1C(=O)Nc1ccccc1)Nc1ccccc1-c1ccccc1` gave Vaccinia mCherry -28% and Vaccinia Venus -23%.
For COc1ccccc1C(=O)Nc1cccc(C(=O)OCc2cc(=O)n3cc(C)sc3n2)c1 the results were FMDV antiviral -2%, Vaccinia mCherry -14%, HCMV antiviral inconclusive and Vaccinia Venus -12%.
`Cc1cc(Sc2nnc(/N=C/N(C)C)s2)c2ccccc2n1` gave FMDV antiviral 14µM*, HCV inh inconclusive and HCMV antiviral -106*.
`Cc1ccc(CCNC(=O)CCSCc2ccccc2Cl)cc1` gave FMDV antiviral -4%, Vaccinia mCherry -9%, HCMV antiviral -17 and Vaccinia Venus -7%.
For CC1(C(=O)N/N=C/c2ccc([N+](=O)[O-])o2)CC1(Br)Br (stereo unspecified) the results were FMDV antiviral -20%, Vaccinia mCherry inconclusive, HCV inh inconclusive, HCMV antiviral -60* and Vaccinia Venus 6.3µM*.
CC(N)C(=O)c1ccco1 (stereo unspecified) was read as FMDV antiviral -18%, HCV inh 1%, HCMV antiviral -68* and Vaccinia Venus -26%.
`Cc1ccc(-c2noc(CCCC(=O)Nc3cccnc3)n2)cc1` gave FMDV antiviral inconclusive, Vaccinia mCherry -14%, HCV inh -57%, HCMV antiviral -63* and Vaccinia Venus inconclusive.
`COc1ccc(C(=O)CCc2ccc(OC)c(OC)c2)cc1` gave FMDV antiviral -13%, Vaccinia mCherry inactive, HCV inh inconclusive, HCMV antiviral -80* and Vaccinia Venus 6%.
`O=C(NCCCN1CCN(c2ccc(F)cc2)CC1)C1CCCN(c2ncnc3c2nc2n3CCCCC2)C1` (stereo unspecified) gave FMDV antiviral inconclusive, Vaccinia mCherry -15%, HCV inh inconclusive, HCMV antiviral inconclusive and Vaccinia Venus -19%.
COc1cccc(CNC(=O)C2CCC(CNS(=O)(=O)c3ccc(Br)s3)CC2)c1 (stereo unspecified) was read as FMDV antiviral -21%, Vaccinia mCherry -16%, HCMV antiviral -16 and Vaccinia Venus -5%.
`Cc1cc2ccccc2c[n+]1CC(=O)c1ccc(F)cc1` gave Vaccinia mCherry -12% and Vaccinia Venus 0%.
`COc1ccc(CNC(=O)c2cccc(N3CCCS3(=O)=O)c2)cc1OC` gave FMDV antiviral inconclusive, Vaccinia mCherry -22%[7.34 µM], HCMV antiviral -85* and Vaccinia Venus -27%[7.34 µM].
Cc1nc(-c2cccc(NC(=O)c3ccc(-n4cccn4)cc3)c2)cs1 was read as FMDV antiviral inconclusive, HCV inh 11µM* and HCMV antiviral inconclusive.
For CCN(CC)Cc1c(C(=O)N/N=C/c2ccco2)nnn1-c1nonc1N the results were FMDV antiviral 2%, HCV inh 11% and HCMV antiviral 9.
Screening CC1O[C@@H](O[C@H]2C(Oc3cc(O)c4c(=O)cc(-c5ccc(O)cc5)oc4c3)OC(CO)C(O)C2O)C(O)C(O)C1O (stereo partly specified) returned FMDV antiviral -5%, Vaccinia mCherry -2% and Vaccinia Venus -8%.
`COc1ccc(-n2cnc3sc(-c4ccccc4)cc3c2=O)cc1` gave Vaccinia mCherry -27%, HCV inh inconclusive, HCMV antiviral -87* and Vaccinia Venus -24%.
Screening CNS(=O)(=O)/C=C/c1ccccc1 returned FMDV antiviral 13%, Vaccinia mCherry -13%, HCV inh 24%, HCMV antiviral -72* and Vaccinia Venus -8%.
For O=C(Nc1ccccc1)c1ccc(-n2nncc2-c2ccccc2)cc1 the results were Vaccinia mCherry 4% and Vaccinia Venus -14%.
Screening CCC1(C)Cc2c(sc3nc(SC)nc(NCCN(C)C)c23)CO1 (stereo unspecified) returned FMDV antiviral -14%, HCV inh inconclusive and HCMV antiviral -108*.
COc1ccccc1C(=O)NCc1ccc(-c2nc3ccccc3s2)cc1 was read as FMDV antiviral inconclusive, Vaccinia mCherry -11%, HCV inh 16%, HCMV antiviral -61* and Vaccinia Venus -9%.
